Test results reported in PubChem BioAssay (EPA / NIEHS).
Active and inactive are the calls of the source. How the source made its calls: active means hit-call score of the fitted dose curve at least 0.9, where 1 is the maximum; inactive means score below 0.9.

read-out: Apoptosis regulator Bcl-2 (Homo sapiens) (UniProt P10415); assay: LTEA_HepaRG_BCL2: Life Technologies and Expression Analysis (LTEA) Assay for Bcl-2 gene using HepaRG (AID 2283475); conditions: mRNA level, 48 h; actives raise or lower the signal;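 further: BCL2 transcript by TaqMan qRT-PCR normalised to ACTB GAPDH and POLR2A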
Experimental: LTEA_HepaRG is a cell based, multiplexed-readout assay that uses HepaRG, a human liver cell line, with measurements taken at 48 hours after chemical dosing on a 96-well plate.LTEA_HepaRG_BCL2 is one of 102 assay component(s) measured in the LTEA HepaRG cell culture assay. It is a marker of Cell proliferation, survival, death.Data from the assay component LTEA_HepaRG_BCL2 was analyzed into 1 endpoint. This assay endpoint, LTEA_HepaRG_BCL2, was analyzed with bidirectional fitting relative to DMSO as the negative control and baseline of activity. Using a type of inducible reporter, measures of mRNA induction for gain or loss-of-signal activity can be used to understand regulation of transcription factor activity. To generalize the intended target to other relatable targets, this assay endpoint is annotated to the cell cycle intended target family, where the subfamily is Cell proliferation, survival, death.
A total of 1060 chemcials from the ToxCast library were tested in eight-point concentration-response experiments. Cell culture and cytotoxicity assays were conducted at Thermo Fisher Scientific's Custom Services facility (Madison, WI). A single lot of human HepaRG cells (Thermo Fisher Scientific, Frederick, MD) was used for the cell culture experiments. 96-well format collagen type I coated plates of human HepaRG cells were prepared using established methods. Briefly, cryopreserved HepaRG cells were thawed, plated at a density of approximately 100,000 cells/well in HepaRG Thaw, Plate, and General Purpose media (HPRG770, Thermo Fisher Scientific), and incubated for 48 hours. 0.5% DMSO was selected as vehicle control to balance the requisite need of DMSO in HepaRG cultures to maintain differentiation (for example, baseline metabolism, proportions of hepatocytes vs. cholangiocytes), while enabling further hepatic receptor pathway activation (for example, PXR and CAR) in response to chemical exposure. 48 hours after plating, the culture medium was replaced with HepaRG Serum-Free Incudtion Media. Cells were exposed to each test chemical in duplicate and maintained in CO2 incubators for another 48 hours. Chemical plates were thawed to room temperature and 200x concentrations of treatment groups were prepared. 8-point conentration-reponse curves were made with the highest exposure at 100 uM, followed by half-log dilutions, all in 0.5% DMSO. Each test plate contained variouse controls, induction positive controls (1mM phenobarbital), cytotoxicity positive controls ([…] aflatoxin B1), vehicle controls (0.5% DMSO), and total lysis controls (0.5% DMSO). Cell morphology images were taken using an Essen IncuCyte FLR automated microscope, with six 96-well plates imaged in about 24 minutes. Images were captured and exported and JPEG files. Spent culture media was transfered to black-well plates for the LDH assay, and remaining media was sorted at -80 C for later use. Cells were treated with RLT buffer and frozen until shipped for gene expression analysis. Total RNA was isolated from the cell suspension in 75 uL of Buffer RLT (Qiagen, Germantown, MD 20874) by Quintiles/Expression Analysis (Durham, NC) using a custom isolation procedure. Total RNA from each plate well was transferred to a preamplification plate. Fluidigm's 96.96 Dynamic ArrayTM (Fluidigm, Amsterdam, the Netherlands) technology was used for gene expression analyses by quantitative reverse transcription polymerase chain reaction (qRT-PCR, performed by Quintiles/Expression Analysis, Durham, NC)89. Standard TaqManTM Assays (Applied Biosystems/ThermoFisher Scientific, Foster City, CA) were used to assess the expression of 93 genes selected based on their selectivity and sensitivity to important hepatic receptors known to be modulated by environmental chemicals; importance in human hepatocyte functionality; and hepatotoxicity. […]

Apoptosis regulator Bcl-2 (Homo sapiens), sequence (P10415 whole entry, looked up): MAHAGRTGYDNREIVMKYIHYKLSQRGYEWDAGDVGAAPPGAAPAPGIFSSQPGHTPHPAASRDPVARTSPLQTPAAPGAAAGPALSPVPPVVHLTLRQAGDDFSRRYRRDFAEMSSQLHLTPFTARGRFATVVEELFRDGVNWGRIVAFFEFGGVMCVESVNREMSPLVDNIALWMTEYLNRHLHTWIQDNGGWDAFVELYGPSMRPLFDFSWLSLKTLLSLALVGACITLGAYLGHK

Row | Compound | outcome | AC50
1 | COCCOC[C@H](CC1(C(=O)NC2CCC(C(=O)O)CC2)CCCC1)C(=O)Oc1ccc2c(c1)CCC2 (stereo not given in full) | inactive | –
2 | Cc1cccc(Nc2cc(Cl)nc(SCC(=O)O)n2)c1C | inactive | –
3 | NS(=O)(=O)c1cc2c(cc1Cl)NCNS2(=O)=O | inactive | –
4 | CNC(=O)[C@H]1O[C@@H](n2cnc3c(NCc4cc(Cl)ccc4OCc4cc(C)no4)ncnc32)[C@H](O)[C@@H]1N | inactive | –
5 | NCCO | inactive | –
6 | CN1CCCC1=O | inactive | –
7 | Nc1ccc(S(=O)(=O)c2ccc(N)cc2)cc1 | inactive | –
8 | CCCc1cc(=O)[nH]c(=S)[nH]1 | inactive | –
9 | COCCOCCOC | – | 0.723 µM (active)
10 | Cc1ccccc1Cl | inactive | –
11 | O=c1c(O)c(-c2ccc(O)c(O)c2)oc2cc(O)cc(O)c12 | inactive | –
12 | CC(C)c1ccc(C(=O)N=C(N)N)cc1S(C)(=O)=O | – | 0.558 µM (active)
13 | C[Si]1(C)O[Si](C)(C)O[Si](C)(C)O[Si](C)(C)O1 | inactive | –
14 | CN[C@H]1CC[C@@H](c2ccc(Cl)c(Cl)c2)c2ccc(S(N)(=O)=O)cc21 | inactive | –
15 | O=C(O)Cc1ccccc1Nc1c(Cl)cccc1Cl | inactive | –
16 | CC(C)(C)c1cc(O)c(C(C)(C)C)cc1O | inactive | –
17 | CCCCCCCCCCCCCO | inactive | –
18 | Cc1ccc(C)c(C)c1 | inactive | –
19 | COc1cc(-c2nc(NC(=O)c3cc4cc(C)cc(C)c4n3CC(=O)O)sc2CCC2CCCCC2)c(OC)cc1Cl | – | 20.1 µM (active)
20 | O=C(N[C@@H](Cc1ccccc1)[C@@H](O)C(=O)N1C[C@@H](O)[C@@H](O)C1)c1cc2cc(Cl)ccc2[nH]1 | inactive | –

Row | Compound | outcome | AC50
21 | CCNc1cccc(C)c1 | inactive | –
22 | Cc1ccc(C)c(O)c1C | inactive | –
23 | NCC1(Cc2noc(=O)[nH]2)CCCCC1 | inactive | –
24 | Cc1cccc([N+](=O)[O-])c1C | inactive | –
25 | NC(=O)Cn1c(=O)cc(CCN2CCN(c3nccc4sccc34)CC2)c2ccc(F)cc21 | – | 50 µM (active)
26 | Oc1ccc2ccccc2c1N=Nc1ccccc1 | – | 31.5 µM (active)
27 | Nc1nc(N)c2nc(CNc3ccc(C(=O)N[C@@H](CCC(=O)O)C(=O)O)cc3)cnc2n1 | inactive | –
28 | CNCc1cc(F)ccc1Oc1ccc(Cl)c(Cl)c1 | – | 88.3 µM (active)
29 | COc1cc(C=O)ccc1O | inactive | –
30 | CCCCCCC(=O)OCC | inactive | –
31 | CCOC(=O)C(C)(C)Oc1ccc(Cl)cc1 | inactive | –
32 | CCCCCCOCCO | inactive | –
33 | CC(=O)OCCOCCOCCOC(C)=O | inactive | –
34 | CC(=O)Oc1ccccc1C(=O)O | inactive | –
35 | O=c1[nH]cc(F)c(=O)[nH]1 | inactive | –
36 | O=C(O)CCCCC(=O)O | inactive | –
37 | CCCCOC(=O)CCCCCCCCC(=O)OCCCC | inactive | –
38 | COc1ccc(C)cc1N | inactive | –
39 | Nc1ccc2c(c1)C(=O)c1ccccc1C2=O | inactive | –
40 | Clc1cc(Cl)c(Cl)cc1Cl | inactive | –
